Assay outcomes deposited in PubChem BioAssay by ICCB-Longwood Screening Facility, Harvard Medical School.
Only a selection was taken, and hits are over-represented in it overall.
MgrA-DNA mod – modulators of Staphylococcus aureus MgrA DNA binding; actives 0.13% (n = 84,000); inhibition, % (no concentration beside the values); fluorescence polarization; in the data active means inhibition above about 30%, passing the limit was not always enough;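 further: higher means less MgrA bound to DNA so lower polarization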
Numbers stand for hits; - = inactive.

SMILES	MgrA-DNA mod
CCc1cccc2c(C#N)cn(CC(=O)N(CC)CC)c12	-
c1ccc(Cn2cc(Cn3nnc(-c4ccccc4)n3)nn2)cc1	-
CCC(C)N1C(=O)/C(=C\c2cnn(-c3ccccc3)c2)C(=O)NC1=S (stereo not drawn)	63
C#CCNS(=O)(=O)c1ccc(C#N)cc1	-
Cc1[nH]c2ccc(C(=O)O)cc2c1C	-
CCCc1c(C)[nH]c2ccc(C(=O)O)cc2c1=S	54
CCc1ccc(N2C(=O)/C(=C/c3ccc(OCC(=O)O)c(OC)c3)C(=O)NC2=S)cc1	-
CSc1nc(-c2ccccc2)ccc1C#N	-
Cc1[nH]c2ccc(C(=O)O)cc2c1CC(=O)O	-
COc1ccc(N2C(=O)/C(=C\c3ccc(C(C)C)cc3)C(=O)NC2=S)cc1	-
